# Experimental data as given in PubChem BioAssay (NCATS).
# Results filed as inconclusive are left out. Where a call stands in place of a potency, no number is given. Activity calls are given as the source filed them. Calls follow the shape of the dose curve; as a rule, active = well fitted activation curve with a large enough effect; inconclusive = small, poorly fitted or top-dose-only effect; inactive = flat fitted curve, though single readings scatter.
# Assay: Validation screen for small molecules that induce DNA re-replication in MCF 10A normal breast cells (AID 463097); also: nearly all actives have a fitted effect of over 60% in size
# Conditions: MCF 10A cells, DNA re-replication phenotype imaging; series mostly up to 46.1 µM
# From the text: NIH Molecular Libraries Probe Production Network [MLPCN]
# NIH Chemical Genomics Center [NCGC]
# Assay Provider: Melvin DePamphilis, NICHD, NIH
# Eukaryotic cells normally restrict genome duplication to once per cell division. When this process is aberrant, DNA re-replication occurs when cells reinitiate DNA replication before the first round of replication is complete. DNA re-replication induces the DNA damage response, arrests cell proliferation, and triggers apoptosis. The cell cycle components cyclin A, Cdt-1, Cdc6 and geminin are critical regulators of this process and their misregulation results in DNA re-replication in normal and cancer cells. To identify compounds that induce re-replication in normal cells, an image-based assay was used to measure DNA content of nuclei, as detected by the fluorescent DNA binding dye, Hoechst. Cell nuclei were imaged by a fluorescence scanning plate imager and compounds that induce DNA re-replication were identified by the increase of nuclei with elevated fluorescence intensity.
# For screening, 250 cells in 5 uL/well were dispensed into black clear 1536-well plates (Aurora) using a solenoid-based dispenser. Following transfer of 23 nL compound or DMSO vehicle by a pin tool, the plates were incubated 48 hr at 37 C and 5% CO2. After addition of 1 uL/well Hoescht stain, the plates were incubated 40 min at 37 C, 5% CO2 and total intensity of fluorescent objects (nuclei) were enumerated by an Acumen Explorer Ex3 (TTP LabTech) fluorescence scanning plate imager (405 nm excitation, 500-530 nm emission).
# Keywords: NIH Roadmap, MLPCN, MLI, MLSMR, qHTS, NCGC, DNA replication, cancer
# Potency is read from the fitted curve at half-maximal effect.
row,Structure (SMILES),Potency
1,NC(C(=O)O)c1cc(=O)[nH]o1 (stereo not given),inactive
2,CC(N)Cc1c[nH]c2ccc(O)cc12 (stereo not given),inactive
3,CCOC(=O)c1ncn2c1[C@@H]1CCCN1C(=O)c1cc(OC)ccc1-2,inactive
4,CC12NC(Cc3ccccc31)c1ccccc12 (stereo not given),inactive
5,CC(C)NP(=O)(NC(C)C)OP(=O)(NC(C)C)NC(C)C,inactive
6,COc1ccc2c(c1)C13CCCCC1C(C2)N(C)CC3 (stereo not given),inactive
7,COc1cc(CC(C)N)c(OC)cc1I (stereo not given),inactive
8,CC(N)c1cccc(Cl)c1Cl (stereo not given),inactive
9,NC(=O)COc1c(F)cc(SCCNS(=O)(=O)c2ccccc2)cc1F,inactive
10,NCCc1c[nH]c2ccc(C(N)=O)cc12,inactive
11,C/C(O)=C(\C#N)C(=O)Nc1cc(Br)ccc1Br,inactive
12,CNC(=O)OCC[N+](C)(C)C,inactive
13,COc1ccc2[nH]c3c(c2c1)CCNC3,inactive
14,Oc1ccc2c3c1O[C@H]1c4[nH]c5ccccc5c4C[C@@]4(O)C(C2)N(CC2CC2)CCC314 (stereo not given in full),inactive
15,N[C@@H](Cn1oc(=O)[nH]c1=O)C(=O)O,inactive
16,CCn1cnc2c(Nc3cccc(Cl)c3)nc(N[C@@H]3CCCC[C@@H]3N)nc21,3.55 µM (active)
17,NCC(O)c1cc(O)c(O)cc1F (stereo not given),inactive
18,CC(=O)NBr,inactive
19,O=C1CC[C@@]2(O)C3Cc4ccc(O)c5c4C2(CCN3CC2CC2)[C@H]1O5 (stereo not given in full),inactive
20,CCCN1CCCC2Cc3[nH]ncc3CC21 (stereo not given),inactive

row,Structure (SMILES),Potency
1,Cc1[nH]c2ccc(O)cc2c1CCN,inactive
2,CCCN(CCC)C1Cc2cc(OC)c(OC)cc2C1,inactive
3,C[N+](C)(C)CC#CCOC(=O)Nc1cccc(Cl)c1,inactive
4,C[N+]1(C)CCC(OC(=O)C(c2ccccc2)c2ccccc2)CC1,inactive
5,C[Se]C[C@H](N)C(=O)O,inactive
6,CN1CCc2cccc(Cl)c2CC1,inactive
7,C=CCN1C[C@@H](C)N([C@H](c2ccc(C(=O)N(CC)CC)cc2)c2cccc(OC)c2)C[C@@H]1C,inactive
8,CCCN(CCC)CCc1c[nH]c2ccc(C(N)=O)cc12,inactive
9,O=P(O)(O)C(Cl)(Cl)P(=O)(O)O,inactive
10,CC(N)Cc1c[nH]c2ccc(OCc3cccs3)cc12 (stereo not given),inactive
11,CO[C@H]1CC=C2CCN3CCC4=C(CC(=O)OC4)[C@]23C1,inactive
12,COc1ccc(OC)c(C(O)C(C)N)c1 (stereo not given),inactive
13,Cc1c2ccncc2c(C)c2c1[nH]c1ccccc12,7.08 µM (active)
14,NNC(=O)c1ccc(O)cc1,inactive
15,C[C@@H]1O[C@H](C[N+](C)(C)C)CS1,inactive
16,COc1ccc(CNC(=O)/C=C/c2ccc3[nH]cc(CCN(C)C)c3c2)cc1,inactive
17,NC(Cc1cc(O)c(O)cc1O)C(=O)O (stereo not given),inactive
18,C#CCN[C@H](C)Cc1ccccc1,inactive
19,O=C(O)c1cc[c]([Hg][Cl])cc1,inactive
20,c1ccc2c(c1)[I+]c1ccccc1-2,6.31 µM (active)
